Data published in PubChem BioAssay (Tox21).
Results filed as inconclusive are left out. A call without a number means that no potency is given here. Calls of active or inactive are those of the source. Calls come from the whole dose curve; as a rule, active = well fitted cell-killing curve with a large enough effect in the repeat runs; inconclusive = weak or mixed curves, or effect the other way; inactive = flat fitted curve, though single readings scatter.
Potency is the fitted concentration of half-maximal effect.

Assay: qHTS RealTime-Glo MT Cell Viability Assay in HEK293 cells - 32 hour (AID 1224868); note: nearly all actives have a fitted effect of over 50% in size; for activity change, negative = cytotoxic: top concentration of the series differs between compounds
Settings: RealTime-Glo luminescence; series mostly up to 76.8 µM
Excerpt: National Center for Advancing Translational Sciences [NCATS]
NIH Chemical Genomics Center [NCGC]
U.S. Environmental Protection Agency [EPA]
National Institutes of Environmental Health Sciences [NIEHS]
National Toxicology Program [NTP]
U.S. Food and Drug Administration [FDA]
Measure of cell viability is critical in the cell-base assay. Analysis of cell viability is necessary for the characterization of cell responses to cytotoxic drugs and environmental stress. A RealTime-Glo MT Cell Viability Assay to monitor cell viability in real time of continues cell culture during 40 hours of compound treatment was used to screen Tox21 10K library compounds in Hek293 cells. The RealTime-Glo MT Cell Viability Assay is a nonlytic, homogeneous, bioluminescent method to measure cell viability in real time using a simple, plate-based method. The assay involves adding NanoLuc luciferase and a cell-permeant prosubstrate to cells in culture. Viable cells reduce the proprietary prosubstrate to generate a substrate for NanoLuc luciferase. This substrate diffuses from cells into the surrounding culture medium, where it is rapidly used by the NanoLuc Enzyme to produce a luminescent signal. The signal correlates with the number of viable cells, making the assay well suited for cytotoxicity studies.
Tox21 Assay Protocol Summary:
The mixture of Hek293 cell suspension and reagents were dispensed at 600cells/6 ul/well in 1536-well tissue culture treated black solid bottom plates using a Multidrop dispenser. After the assay plates were incubated at a 37 C/5% CO2 incubator for 5 hours, 23 nL of compounds dissolved in DMSO, positive and negative controls was transferred to the assay plate by a pintool work station. The plates were incubated at 37 C for 40 hours. The luminescence intensity were measured at 0h, 8h, 16h, 24h, 32h and 40h time points using ViewLux plate reader during compound treatment.
In the case of `CC(=O)Nc1ccc(O)cc1`, the Potency is reported as “inactive”.
With `C[C@]12CC[C@H]3C(=CCc4cc(O)ccc43)[C@@H]1CCC2=O` the Potency was 49 µM (active).
With `CCOCN(C(=O)CS(=O)(=O)O)c1c(C)cccc1CC` the Potency was “inactive”.
In the case of `CCOCOCC`, the Potency is reported as “inactive”.
For `CCc1ccc(O)c(C(C)(C)C)c1`, the Potency was “inactive”.
In the case of `CCCCCCC(C)Nc1ccc(Nc2ccccc2)cc1` (stereo not given), the Potency is reported as 24.5 µM (active).
For `CCCCC(CC)COC(=O)c1ccc(O)cc1` (stereo not given), the Potency was 54.7 µM (active).
For `CCN=C1C=CC(=C(c2ccc(N(CC)CC)cc2)c2ccc(N(CC)CC)cc2)c2ccccc21`, the Potency was 6.88 µM (active).
For `Cc1ccc(O)cn1`, the Potency was “inactive”.
With `C#CC(O)CCC` (stereo not given) the Potency was “inactive”.
In the case of `COc1cc(C=C2CCC/C(=C\c3ccc(O)c(OC)c3)C2=O)ccc1O`, the Potency is reported as 23.9 µM (active).
In the case of `O=S(=O)(O)CCCN1CCOCC1`, the Potency is reported as “inactive”.
For `C=CC(=C)CCC=C(C)C`, the Potency was “inactive”.
With `OCCN1CN(CCO)CN(CCO)C1` the Potency was “inactive”.
With `Brc1ccccn1` the Potency was “inactive”.
With `ClC/C=C\CCl` the Potency was “inactive”.
For `CCCCOC(=O)C(C)CC` (stereo not given), the Potency was “inactive”.
In the case of `CC(=O)O[C@@H]1C[C@@H]2CC[C@@]1(C)C2(C)C`, the Potency is reported as “inactive”.
In the case of `O=C1NCN(c2ccccc2)C12CCN(CCCC(c1ccc(F)cc1)c1ccc(F)cc1)CC2`, the Potency is reported as 19 µM (active).
In the case of `CCN(CC)CCNc1ccc(CO)c2sc3ccccc3c(=O)c12`, the Potency is reported as 16.9 µM (active).
With `C[Si](C)O[Si](C)C` the Potency was “inactive”.
For `C=C/C=C/C=C/CCCCC`, the activity change, negative = cytotoxic was 0.818% [at 15.8 µM] (inactive).
In the case of `CCc1ccc(C)nc1`, the Potency is reported as “inactive”.
In the case of `Cc1ccc(CCn2c3c(c4cc(Cl)ccc42)CN(C)CC3)cn1`, the Potency is reported as 19 µM (active).
In the case of `CC1=C(/C=C/C(C)=C/C=C/C(C)=C\C=O)C(C)(C)CCC1`, the Potency is reported as 46.4 µM (active).
With `NC1(c2ccc(-c3nc4ccn5c(=O)[nH]nc5c4cc3-c3ccccc3)cc2)CCC1` the Potency was 1.9 µM (active).
In the case of `OCCCc1cccnc1`, the Potency is reported as “inactive”.
With `Cn1cnc2ncnc(N)c21` the Potency was “inactive”.
With `CCc1cccc(CC)c1NC(=O)C(=O)O` the Potency was “inactive”.
In the case of `O=C1NCCN1CCN1CCC(c2cn(-c3ccc(F)cc3)c3ccc(Cl)cc23)CC1`, the Potency is reported as 21.3 µM (active).
In the case of `CC(C)c1ccccc1N`, the Potency is reported as “inactive”.
For `CC(C)(C)c1n[nH]c(=O)n(N)c1=O`, the Potency was “inactive”.
For `CCN1CCN(c2cc(-c3ccc(F)cc3)c3c(n2)CCCCCC3)CC1`, the activity change, negative = cytotoxic was -11.6% [at 15.8 µM] (inactive).
For `CCCCCCCCCC(=O)N(C)C`, the Potency was “inactive”.
In the case of `COc1nccnc1CC(C)C`, the Potency is reported as “inactive”.
With `CCCC(O)C(O)CO` (stereo not given) the Potency was “inactive”.
With `CN1[C@@H]2CC[C@@H]1CC(OC(=O)C(CO)c1ccccc1)C2` (stereo not given in full) the Potency was “inactive”.
With `NCCCC(O)(P(=O)(O)O)P(=O)(O)O` the Potency was “inactive”.
In the case of `CC1CCCNC1` (stereo not given), the Potency is reported as “inactive”.
In the case of `CC(NCCC(c1ccccc1)c1ccccc1)c1ccccc1` (stereo not given), the Potency is reported as 19 µM (active).
